Data from PubChem BioAssay AID624405 (Broad Institute, 2012).
Screen size: about 1,900 compounds; about 250 (13%) were called active. Inconclusive results (about 4%) are left out. The list is a sample of the results. Measured potencies and affinities stand elsewhere. A number with no mark means an inactive call.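 The calls were made as follows: active = fitted curve reaches 40% rescue activity at or below the top valid dose, in every test run; inconclusive = test runs disagree, some active and some inactive; inactive = every run misses the threshold or moves the wrong way.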

Experiment: suppressors of statin myotoxicity in myotubes, dose response, cell-based, C2C12 myotubes, ATP luminescence, cherry pick (AID 624405);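 also: myotubes are challenged with simvastatin at 10 µM to lower ATP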
Conditions: C2C12 myotubes + simvastatin, 48 h, scaled: DMSO wells 0, geranylgeraniol wells 100; series mostly up to 19.5 µM; rescue activity (ATP increase): at the top concentration

Compound	rescue activity (ATP increase)
CNC[C@@H]1Oc2ccc(NC(=O)Nc3ccc(C(F)(F)F)cc3)cc2CC(=O)N([C@@H](C)CO)C[C@@H]1C	-3.3%
CCOc1cc(CNCc2ccncc2)cc(Br)c1OCc1ccccc1F	-28%
COc1ccc2c(c1)c(C(=O)OCCN(C)C)c(C)n2C	37.3%
O=C(COc1ccccc1)Nc1ccc(S(=O)(=O)N2CCCC2)cc1	-27.4%
Cc1c(C(=O)N2CCOCC2)oc2ccc(S(=O)(=O)N3CCCC3)cc12	1.94%
C[C@H]1CCCCO[C@@H](CN(C)C(=O)Nc2cccc3ccccc23)[C@@H](C)CN([C@@H](C)CO)C(=O)c2cc(NS(=O)(=O)c3ccc(Cl)cc3)ccc2O1	27.8%
C[C@@H]1CN([C@H](C)CO)C(=O)c2cc(C3=CCCCC3)cnc2O[C@@H]1CN(C)Cc1ccccc1F	9.58%
Cc1noc(C)c1NC(=O)Nc1ccc2c(c1)C(=O)N([C@@H](C)CO)C[C@@H](C)[C@H](CN(C)S(=O)(=O)c1c(C)noc1C)OCCCC[C@@H](C)O2	-8.13%
Nc1nnnn1NCc1cccc(OCc2ccccc2)c1	45.5%
COc1cc(CCC(=O)OCc2nnc(-c3ccccc3)o2)cc(OC)c1OC	71.2%
Cc1ccc(N2C(N)=NC(N)=NC2(C)C)c(C)c1	-3.46%
CCOC(=O)N1CCN(C(=O)c2ccc3c(=O)n(CCc4ccccc4)c(=O)[nH]c3c2)CC1	3.38%
CN1C(=O)c2cc(NS(=O)(=O)c3ccc(Cl)cc3)ccc2OC[C@@H]2O[C@@H](CC(=O)N3CCc4ccccc4C3)CC[C@H]21	24.8%
COc1cccc(C(=O)CN2C3=NCCCN3c3ccccc32)c1	-55.7%
CCCCN1C(=O)NC(NC(C)=O)(C(F)(F)F)C1=O (stereo unspecified)	20.1%
Cc1cccc(N=c2oc3cc(O)ccc3cc2C(N)=O)c1	0.245%
O=c1c2ccccc2n(Cc2ccc(F)cc2)c(=O)n1C1CCCC1	-1.96%
O=C(Cn1ncc2c3ccccc3n(Cc3cccc(Cl)c3)c2c1=O)NCC1CCCO1 (stereo unspecified)	21.1%
N#Cc1cc(-c2ccccc2)nnc1Sc1ccc(Cl)cc1	-22%
COc1ccc(CN(Cc2cccn2C)C(=O)c2cc3cc(OC)ccc3[nH]2)cc1	11.4%
Cn1c(-c2ccc(F)cc2)cnc1NCc1ccc(F)cc1	-41.3%

Compound	rescue activity (ATP increase)
COc1cc(NC(=O)c2cccs2)c(C(=O)OCC(=O)NCc2ccco2)cc1OC	-6.19%
Cc1ccc(CNC(=O)CNS(=O)(=O)c2cccc3nsnc23)cc1	-8.33%
COc1ccc(S(=O)(=O)Nc2ccc3c(c2)C(=O)N([C@H](C)CO)C[C@@H](C)[C@H](CN(C)S(=O)(=O)c2ccc(F)cc2)OCCCC[C@H](C)O3)cc1	11.2%
CNC[C@@H]1Oc2ccc(NS(=O)(=O)c3c(C)noc3C)cc2C(=O)N([C@@H](C)CO)C[C@@H]1C	26.8%
Cc1nc(CSc2ccc(Cl)cc2)cc(N2CC(C)OC(C)C2)n1 (stereo unspecified)	-17.7%
CC1CC(C)CN(CCCNC(=O)c2ccc3c(c2)NC(=O)C(N2CCCCC2)S3)C1 (stereo unspecified)	-22.8%
O=C(Nc1cccc(C(F)(F)F)c1)c1cc(-c2cccs2)on1	-19.6%
CC(=O)c1cccc(NC(=O)c2cc(-c3cccs3)on2)c1	39.1%
O=C(Nc1cc(Br)ccc1O)c1cc(-c2cccs2)on1	-16.9%
Cc1ccc(NC(=O)c2cc(-c3cccs3)on2)cc1	-5.35%
CCN(CCCNC(=O)C1CCC(=O)N1C(C)C)c1cccc(C)c1 (stereo unspecified)	26.9%
Cc1noc(C)c1S(=O)(=O)Nc1ccc2c(c1)C(=O)N([C@@H](C)CO)C[C@H](C)[C@H](CN(C)Cc1ccc3c(c1)OCO3)O2	-0.012%
O=C(Nc1ccccc1)Oc1cccc2cccnc12	-6.01%
COc1ccc(S(=O)(=O)Nc2ccccc2C(=O)NC(C)(C)C)cc1OC	33.8%
COc1ccccc1NS(=O)(=O)c1cccc(NC(=O)c2ccc3ccccc3n2)c1	4.04%
C#CCOC(=O)c1ccccc1C(=O)N(CC)CC	-18.7%
O=C(CCN1CCc2ccccc21)c1ccc2c(c1)OCCO2	-0.935% [at 10 µM]
COc1ccc(C2CC(=O)Oc3c(C(CCN4CCCCC4)c4ccc(N(C)C)cc4)c(OC)cc(OC)c32)cc1 (stereo unspecified)	-41.5%
O=C(Nc1cnn(Cc2ccccc2)c1)c1cc2nc(-c3ccco3)cc(C(F)(F)F)n2n1	-13.4%
COc1ccc(S(=O)(=O)Nc2cccc3c2O[C@H](CN(C)CC2CCCCC2)[C@H](C)CN([C@H](C)CO)C3=O)cc1	-8.94%
Cc1cc(NC(=O)COC(=O)C2CCN(S(=O)(=O)c3c(Cl)cccc3Cl)CC2)no1	26.2%

Compound	rescue activity (ATP increase)
N#Cc1ccc(-c2nnnn2-c2ccc3c(c2)OCO3)cc1	6.82%
COC(=O)c1ccccc1NC(=O)c1ccccc1OC	-9.52%
COc1ccccc1N(CC(=O)Nc1ccc2c(c1)OCCO2)S(C)(=O)=O	5.49%
Cc1noc(C)c1S(=O)(=O)N1CCC(C(=O)N2CCN(c3ccccc3Cl)CC2)CC1	7.83%
C[C@@H]1CCCCO[C@H](CN(C)CC2CCCCC2)[C@@H](C)CN([C@H](C)CO)C(=O)c2cc(NC(=O)CCCN(C)C)ccc2O1	2.27%
C[C@@H]1CN([C@@H](C)CO)C(=O)c2cc(C3=CCCCC3)cnc2O[C@@H]1CN(C)C(=O)C1CCOCC1	16.4%
O=C(COC(=O)CNC(=O)c1ccc(Br)o1)Nc1ccc2c(c1)OCCO2	20.8%
COc1ccc(C(=O)N2CCc3cc(OC)c(OC)cc3C2)cc1OC	14.1%
COc1ccc(C(=O)N2CCN(C(=O)c3cc(OC)c(OC)c(OC)c3)CC2)cc1	-13.4%
N#Cc1cc2c(nc1SCC(=O)N1CCCCC1)CCCCC2	7.11%
CC(C)(C)C(=O)Nc1ccccc1N1CCN(C(=O)c2ccc(Cl)cc2)CC1	47.4%
C[C@@H]1CN([C@H](C)CO)C(=O)Cc2cc(NC(=O)Cc3cn(C)c4ccccc34)ccc2O[C@@H]1CN(C)Cc1ccc(Cl)c(Cl)c1	28.1%
C[C@@H]1CN([C@@H](C)CO)C(=O)c2cc(NC(=O)C3CCCCC3)ccc2O[C@@H]1CN(C)Cc1ccc(Cl)c(Cl)c1	-5.83% [at 21 µM]
C[C@@H]1CN([C@H](C)CO)C(=O)Cc2cc(NC(=O)Nc3ccc(F)cc3)ccc2O[C@H]1CN(C)Cc1ccc(Cl)c(Cl)c1	21.5% [at 21 µM]
C[C@@H]1CN([C@@H](C)CO)C(=O)Cc2cc(NC(=O)C3CCCCC3)ccc2O[C@H]1CN(C)Cc1ccc(-c2ccccc2)cc1	38.7%
C[C@H](CO)N1C[C@H](C)[C@@H](CN(C)Cc2ccc(Cl)c(Cl)c2)Oc2ccc(NC(=O)NC3CCCCC3)cc2CC1=O	17.5%
C[C@@H]1CN([C@H](C)CO)C(=O)c2cc(NC(=O)C3CCCCC3)ccc2O[C@H]1CN(C)Cc1ccc(Cl)c(Cl)c1	-1.86% [at 21 µM]
C[C@H]1CN([C@@H](C)CO)C(=O)Cc2cc(NC(=O)Cc3cn(C)c4ccccc34)ccc2O[C@@H]1CN(C)Cc1ccc(Cl)c(Cl)c1	28.9%
C[C@H](CO)N1C[C@H](C)[C@@H](CN(C)Cc2ccc(Cl)c(Cl)c2)Oc2ccc(NC(=O)c3ccncc3)cc2CC1=O	24.4%
